This passage reports cytotoxicity call results from the antibiotic and cytotoxicity screens of Wong et al. (2023).

Each structure is given as a SMILES string. The whole screen tested about 39,000 compounds, of which about 3,300 (8.5%) were called active. Only a selection was taken, and actives are over-represented in it overall.

The assay concerns HepG2. Nature of the assay: cytotoxicity call (relative viability < 0.9). As to conditions: 10 µM.
As for `CC(C)NC(=O)Nc1ccc2c(c1)CC(=O)N([C@H](C)CO)C[C@H](C)[C@@H](CN(C)S(=O)(=O)c1cn(C)cn1)O2`, the cytotoxicity call is “inactive”.

As for `CC(C)(C)[S@](=O)N1Cc2cc(C(=O)N3CCc4ccccc4C3)nc(-c3cccc(-c4cncnc4)c3)c2[C@@H]1CCO`, the cytotoxicity call was “inactive”. Regarding `O=C(C[C@@H]1CC[C@H]2[C@@H](COC[C@@H](O)CN2S(=O)(=O)c2cccc(Cl)c2)O1)NCc1ccc2c(c1)OCO2`, the cytotoxicity call is “inactive”. The entry for `COC(=O)c1c2oc(c1C(=O)OC)C(=O)N[C@H](Cc1ccccc1)Cn1cc(nn1)CNC(=O)[C@@H](Cc1ccccc1)NC(=O)N[C@@H](CO)CC2` is “inactive”; for `C=CC(=O)N1CC[C@@H](Oc2nc(Nc3ccc(N4CCC(N5CCN(C)CC5)CC4)cc3)c(C(N)=O)nc2CC)C1` it is “active”; for `O=C(C[C@@H]1C[C@H]2c3cc(NC(=O)NC4CCCC4)ccc3O[C@H]2[C@H](CO)O1)NCc1ccc(-c2ccccc2)cc1` it is “active”. The entry for `C[C@H](CO)N1C[C@H](C)[C@H](CN(C)S(=O)(=O)c2cn(C)cn2)Oc2ncc(-c3ccccc3)cc2C1=O` is “inactive”. The entry for `CC(C)[Si](C#CCCc1ccccc1)(O[C@H](c1ccccc1)c1cn(Cc2ccccc2)nn1)C(C)C` is “inactive”.

Take `C[C@@H]1CN([C@H](C)CO)C(=O)Cc2cc(NC(=O)Cn3cnnn3)ccc2O[C@H]1CN(C)S(=O)(=O)c1ccc(F)cc1`: the cytotoxicity call was “inactive”. The entry for `C[C@@H]1CN([C@@H](C)CO)C(=O)c2cc(NC(=O)Nc3ccc(C(F)(F)F)cc3)ccc2O[C@@H](C)CCCCO[C@H]1CN(C)Cc1ccc(Cl)c(Cl)c1` is “inactive”; for `C=CCC[C@@H](Cc1ccc(F)cc1)C(=O)OC[C@@H](Cc1c[nH]c2ccccc12)NC(=O)[C@@H](CC=C)CC(=O)N[C@@H](CO)Cc1ccccc1` it is “inactive”.

In the case of `Cc1ccc(S(=O)(=O)N(C)C[C@H]2OCCCC[C@H](C)Oc3ccc(NS(=O)(=O)c4ccc(Cl)cc4)cc3C(=O)N([C@@H](C)CO)C[C@@H]2C)cc1`, the cytotoxicity call was “active”.

Take `COc1ccc(-c2oc3cc(O[C@@H]4O[C@@H](C)[C@H](O)[C@@H](O)[C@H]4O)cc(O)c3c(=O)c2O[C@@H]2O[C@H](CO)[C@@H](O)[C@H](O)[C@H]2O)cc1`: the cytotoxicity call is “inactive”. The value for `C[C@@H]1CCCCO[C@H](CN(C)C(=O)Nc2cccc3ccccc23)[C@H](C)CN([C@H](C)CO)C(=O)c2cc(NC(=O)Cc3ccccc3)ccc2O1` was “active”; that for `Cc1noc(C)c1S(=O)(=O)Nc1ccc2c(c1)C(=O)N([C@H](C)CO)C[C@H](C)[C@@H](CN(C)C(=O)Nc1ccccc1)OCCCC[C@H](C)O2` was “inactive”. The value for `CCCN(C)C[C@@H]1OCCCC[C@@H](C)Oc2ccc(NS(=O)(=O)c3cn(C)cn3)cc2C(=O)N([C@H](C)CO)C[C@@H]1C` was “inactive”; that for `COc1ccc(NC(=O)Nc2ccc3c(c2)C(=O)N([C@@H](C)CO)C[C@H](C)[C@H](CN(C)Cc2ccc4c(c2)OCO4)OCCCC[C@H](C)O3)cc1` was “inactive”; that for `C[C@@H]1CCCCO[C@H](CN(C)S(=O)(=O)c2ccc(Cl)cc2)[C@H](C)CN([C@H](C)CO)C(=O)c2cc(NS(=O)(=O)c3ccc(F)cc3)ccc2O1` was “inactive”. `COc1ccccc1-c1ccc2c(c1)O[C@@H](CN(C)C(=O)c1ccncc1)[C@H](C)CN([C@@H](C)CO)S2(=O)=O`: the cytotoxicity call was “inactive”. The value for `C[C@@H]1CN([C@H](C)CO)C(=O)c2cc(NC(=O)Nc3ccc(C(F)(F)F)cc3)ccc2O[C@@H](C)CCCCO[C@H]1CN(C)C` was “inactive”; that for `C[C@@H]1CN([C@@H](C)CO)C(=O)c2cccc(NC(=O)c3ccc(-c4nccs4)cc3)c2O[C@H]1CN(C)C(=O)Nc1ccc2c(c1)OCO2` was “inactive”. With `C[C@H]1CN([C@@H](C)CO)C(=O)c2cccc(NS(=O)(=O)c3ccc(Cl)cc3)c2O[C@@H]1CN(C)Cc1ccc(C(F)(F)F)cc1`, the cytotoxicity call is “inactive”. The entry for `C[C@H]1CN([C@@H](C)CO)C(=O)c2cc(NC(=O)Nc3cccc4ccccc34)ccc2O[C@H]1CN(C)Cc1ccc(-c2ccccc2)cc1` is “inactive”; for `Cc1nc(CCO)cs1` it is “inactive”; for `Cc1nsc(-c2ccccc2)n1` it is “inactive”. Turning to `COc1ccc2c3c(n(c2c1)C)[C@H](CO)N(C[C@]13CCN(CC1)C(=O)Nc1cccc(c1)F)C(=O)CN1CCOCC1`, the cytotoxicity call was “inactive”. The entry for `C[C@@H]1CN([C@H](C)CO)C(=O)c2cccc(NC(=O)c3nc4ccccc4s3)c2O[C@@H]1CN(C)C(=O)Nc1ccc(C(F)(F)F)cc1` is “inactive”; for `COCC(=O)N1C[C@@H](C)[C@H](OC)CN(C)C(=O)c2cc(NC(=O)c3ccc(F)cc3)ccc2OC[C@H]1C` it is “inactive”; for `C[C@@H]1CCCCO[C@@H](CN(C)C(=O)Cc2ccccc2)[C@H](C)CN([C@@H](C)CO)C(=O)c2cc(NS(=O)(=O)c3ccc(F)cc3)ccc2O1` it is “inactive”. The entry for `C[C@@H]1CN([C@H](C)CO)C(=O)c2c(c3ccccc3n2C)-c2ccccc2CO[C@@H]1CN(C)Cc1ccc2c(c1)OCCN2C` is “active”; for `C[C@@H]1CN([C@H](C)CO)C(=O)c2cc(NS(=O)(=O)c3ccc(Cl)cc3)ccc2O[C@@H](C)CCCCO[C@@H]1CN(C)C(=O)C1CCCCC1` it is “active”; for `CN(C)C1CCN(C(=O)c2cnc(-c3noc4cc(-c5cccc(C(F)(F)F)c5)ccc34)s2)CC1` it is “active”.

In the case of `COc1ccc(S(=O)(=O)Nc2ccc3c(c2)C(=O)N([C@@H](C)CO)C[C@@H](C)[C@H](CN(C)C(=O)Nc2ccc(C(F)(F)F)cc2)OCCCC[C@H](C)O3)cc1`, the cytotoxicity call was “inactive”. The entry for `NC[C@H]1COC2(CCCCC2)O1` is “inactive”; for `C[C@@H]1CN([C@H](C)CO)C(=O)Cc2cc(NC(=O)C3CCCCC3)ccc2O[C@H]1CN(C)Cc1ccc(Cl)c(Cl)c1` it is “inactive”.

Take `C[C@@H]1CN([C@H](C)CO)C(=O)c2cc(-c3cccc(C(=O)N(C)C)c3)cnc2O[C@H]1CN(C)S(=O)(=O)c1ccc(F)cc1`: the cytotoxicity call is “inactive”. The entry for `C[C@H]1CN([C@@H](C)CO)C(=O)Cc2cc(NC(=O)Nc3ccc(F)cc3)ccc2O[C@@H]1CN(C)Cc1ccc(Oc2ccccc2)cc1` is “active”. Take `COc1ccc(CN(C)C[C@@H]2OCCCC[C@@H](C)Oc3ccc(NC(=O)Nc4cccc5ccccc45)cc3C(=O)N([C@H](C)CO)C[C@H]2C)cc1`: the cytotoxicity call was “active”. On to `C[C@@H]1CCCCO[C@@H](CN(C)CC2CC2)[C@H](C)CN([C@H](C)CO)C(=O)c2cc(NC(=O)CCC(F)(F)F)ccc2O1`, for which the cytotoxicity call is “inactive”.

Consider `CC(=O)N(O)CCCCCNC(=O)CC(O)(CC(=O)NCCCCCN(O)C(C)=O)C(=O)O`, for which the cytotoxicity call was “inactive”. The entry for `C[C@@H]1CCCCO[C@H](CN(C)Cc2ccc(C(F)(F)F)cc2)[C@H](C)CN([C@H](C)CO)C(=O)c2cc(NC(=O)NC3CCCCC3)ccc2O1` is “active”; for `C[C@@H]1CN([C@H](C)CO)C(=O)Cc2cc(NC(=O)Nc3cccc4ccccc34)ccc2O[C@H]1CN(C)S(=O)(=O)c1ccc(F)cc1` it is “inactive”; for `Cc1cc(=O)n2c(C)nnc2[nH]1` it is “inactive”. The value for `Cc1ccc(S(=O)(=O)N(C)C[C@@H]2Oc3ccc(NC(=O)Nc4ccc(C(F)(F)F)cc4)cc3CC(=O)N([C@@H](C)CO)C[C@@H]2C)cc1` was “active”.

In the case of `C[C@H](CO)N1C[C@H](C)[C@H](CN(C)Cc2ccc(-c3ccccc3)cc2)Oc2ccc(NC(=O)Nc3ccccc3)cc2C1=O`, the cytotoxicity call is “inactive”.
